# High-throughput results deposited in PubChem by National Center for Advancing Translational Sciences (NCATS).
# Most compounds without a hit are left out; they make up all but 19% or so of the library.
# TDP1 cell CPT: growth inhibition of DT40 Tdp1-/-;hTDP1 cells with camptothecin (screen for TDP1 inhibitors). chicken DT40 Tdp1-/-;hTDP1 cells + 20 nM CPT, ATP luminescence, 48 h. Potency, µM (highest dose often 46.2 µM), for inactives: at the top dose activity change, negative = growth inhibition, most hits filed as inhibitors. hit rate 12% among 420,000; further: nearly all actives have a fitted effect of over 55% in size
#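 Chicken DT40 Tdp1-/- cells stably complemented with human TDP1 were seeded at 400 cells/well in medium containing 20 nM camptothecin, exposed to pin-transferred compounds, and grown at 37 °C for at least 48 hr. Viability was read as ATP luminescence.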
# HT1080 IDH1KD tx: kills HT-1080 cells with IDH1 knockdown. hit rate 2% among 360,000. AID 686971. Potency, µM (top dose mostly 46.1 µM), for the others: at the top dose activity, negative = toxicity, hits mostly cytotoxic. HT-1080 IDH1 knockdown viability, ATP luminescence, 48 h;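 further: 0% = DMSO wells and -100% = cell-free medium wells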
#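 In this qHTS, HT-1080 cells depleted of IDH1 are exposed for 48 h at 37 °C to compound titrations. Toxicity is scored from CellTiter-Glo luminescence, with DMSO as full viability and medium alone as none.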
# KB-V1 MDR tox: KB-V1 MDR subline cytotoxicity | KB-V1 MDR cells viability, CellTiter-Glo, 72 h | Potency, µM (doses to about 46.1 µM), actives largely listed as cytotoxic | hit rate 3.4% among 400,000; further: nearly all actives have a fitted effect of over 60% in size
#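 Drug-selected KB-V1 cells, grown in DMEM lacking phenol red with 10% FBS, receive compound titrations; after three days at 37 degrees C, surviving cell ATP is quantified by CellTiter-Glo luminescence and responses normalized and curve-fitted.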
# HT1080NT lethal: kills 2HG-producing HT-1080-NT fibrosarcoma cells; hit rate 1.6% among 360,000; AID 686970; HT-1080-NT fibrosarcoma viability, CellTiter-Glo ATP luminescence, 48 h; Potency, µM (series often up to 46.1 µM), for inactives: top-dose activity, negative = less viability, usual class: cytotoxic;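 further: NT is the 2HG producing partner of a matched IDH1 knockdown line; 0% = DMSO-treated cells and -100% = media-only wells without cells; nearly all actives have a fitted effect of over 55% in size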
#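 Viability by CellTiter-Glo luminescence after 48 h compound exposure at 37C of HT-1080-NT cells (750/well, RPMI, 5% FBS). % activity scaled between DMSO wells and medium-only wells, then curve-fitted and categorized by curve class.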
# TDP1 cell noCPT: qHTS for Inhibitors of human tyrosyl-DNA phosphodiesterase 1 (TDP1): qHTS in cells in absence of CPT | DT40 Tdp1-/- hTDP1 cells, no CPT, ATP luminescence, 48 h | Potency, µM (series often up to 46.2 µM), for inactives: at the highest dose activity change, negative = growth inhibition, usual class: inhibitors | hit rate 15% among 420,000 | AID 686978, 2013; further: nearly all actives have a fitted effect of over 55% in size
#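 Chicken DT40 Tdp1-/- cells stably complemented with human TDP1 were seeded at 400 cells/well with DMSO in place of 20 nM camptothecin. After compound pinning, cells grew at least 48 hr at 37 °C; viability read by CellTiter-Glo luminescence.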
# KB-3-1 tox: kills parental KB-3-1 adenocarcinoma cells. hit rate 1.4% among 400,000. Potency, µM (titrated, usually from 46.1 µM), most hits filed as cytotoxic. KB-3-1 viability, CellTiter-Glo ATP luminescence, 72 h; further: nearly all actives have a fitted effect of over 60% in size
#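 Viability of parental KB-3-1 cells, measured by CellTiter-Glo luminescence, followed a 72 h incubation at 37 °C with pinned compounds in phenol-red-free DMEM containing 10% FBS.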
# An asterisk follows results filed as active; i = inactive; ? = inconclusive; nt = no result given. The call rests on the fitted dose curve; in most records, active means well fitted curve in the direction sought with a large enough effect; inconclusive means small, poorly fitted or top-dose-only effect, or another doubt; inactive means no such curve, though single readings can be large; an effect the other way counts as inactive or inconclusive. Unless noted, on the % scale 0 is the no-effect control and ±100 the full control effect; potency means the concentration at half of the fitted maximal effect.
SMILES,TDP1 cell CPT,HT1080 IDH1KD tx,KB-V1 MDR tox,HT1080NT lethal,TDP1 cell noCPT,KB-3-1 tox
COc1ccc(-n2nc(C(=O)N3CCCC(C)C3)c3c4ccccc4n(C)c3c2=O)cc1Cl (stereo not drawn),16µM*,nt,nt,nt,-97%,nt
CCOc1ccc(C(C(=O)NC2CCCCC2)N(C(=O)c2ccccn2)c2cccnc2)cc1 (stereo not drawn),2%,3%,i,3%,-2%,i
COc1cccc(NC(=O)Nc2nnc(Cc3ccccc3)s2)c1,?,-20%,?,-21%,?,i
C#CCNC(=O)C[C@@H]1C[C@@]2(C(=O)OC)CC(C)(C)CC=C2N(Cc2ccco2)C1=O,17%,7%,?,8%,19%,i
COc1ccc(-c2nc(SCC(=O)Nc3ccccc3)c(-c3ccc(F)cc3)[nH]2)cc1OC,?,nt,i,nt,?,i
Cc1ccc(-c2ccc(CN3C(C)C(=O)N(Cc4cn(CC5CCCCC5)nn4)CCS3(=O)=O)cc2)cc1 (stereo not drawn),16µM*,?,?,?,16µM*,?
[O-]/[N+](=N\Nc1ccc(Cl)cc1)c1ccccc1,1%,-11%,?,-11%,-28%,i
CC(C)Cn1c2c(c(=O)[nH]c1=O)C(C(F)(F)F)(C(F)(F)F)N=C(CCC1CCCCC1)N2,6.5µM*,?,?,?,4.1µM*,i
COC(=O)[C@]12CCCCC=C1N(Cc1ccc(Cl)cc1Cl)C(=O)[C@H](CC(=O)NCC13CC4CC(CC(C4)C1)C3)C2,2%,0%,i,16%,-18%,i
C=CCC1(CC=C)CCCN1C(=O)C1CCC(=O)N(CCc2ccc(OC)cc2)C1 (stereo not drawn),12µM*,8%,i,4%,10µM*,i
O=C(CSc1nc2ccccc2s1)N1CCN(C(=O)c2ccco2)CC1,-28%,-5%,i,-16%,?,i
COc1ccc(N(C)C(=O)c2cc3c(s2)-c2ccc(Cl)cc2S(=O)(=O)C3)c(OC)c1,18µM*,-11%,i,5%,?,?
CCOC(=O)C1=C(C)C/C(=N\NC(=O)c2ccccc2O)CC1,8.2µM*,?,?,?,?,i
COc1ccccc1/C=C/c1nc2ccccc2[nH]1,?,nt,i,nt,14µM*,i
Nc1nc(NCC2CCCO2)nc(Nc2ccccc2)c1[N+](=O)[O-] (stereo not drawn),?,-8%,10µM*,1%,?,i
CCOC(=O)C1=CCN(S(=O)(=O)c2ccccc2Cl)C1c1ccc(Cl)c(Cl)c1 (stereo not drawn),?,?,?,-34%,?,?
O=C(c1ccc2c(=O)n(C3CCCC3)c(=S)[nH]c2c1)N1CCCCCC1,15µM*,0%,7.3µM*,-10%,13µM*,?
COc1ccc(C2Nc3ccc(NC(C)=O)cc3C(=O)N2Cc2ccccc2)cc1COc1ccc(NC(C)=O)cc1 (stereo not drawn),?,14%,nt,11%,18µM*,nt
COc1ccc(OCC2c3cc(OC)c(OC)cc3CCN2C(=O)c2ccc(F)cc2)cc1 (stereo not drawn),-28%,nt,i,nt,?,i
Cc1cc2cc(CN(CC3CCCO3)C(=S)NCc3ccco3)c(=O)[nH]c2cc1C (stereo not drawn),?,-6%,i,-9%,16µM*,i
CC(C)(C)c1ccc(S(=O)(=O)NC(=O)C2(C)CCN2C(=O)Cc2cccs2)cc1 (stereo not drawn),4%,18%,i,22%,0%,i
COC(=O)CC1COc2ccccc2N1S(=O)(=O)c1ccc(OC)cc1 (stereo not drawn),3.7µM*,10µM*,?,?,5.2µM*,18µM*
Cc1noc(C)c1-c1cncnc1Nc1ccccc1,18%,nt,nt,nt,13%,nt
Nc1nc2ccccc2cc1C(=O)NCc1ccc(-c2ccccc2)cc1,1µM*,1.3µM*,2.6µM*,?,0.16µM*,2.3µM*
